Only some compounds are listed: those with a hit (about 9.5% of all), similar ones and a draw of the others.
SARS PLpro yeast: qHTS of Yeast-based Assay for SARS-CoV PLP; 0.19% of 330,000 active; S. cerevisiae expressing SARS-CoV PLpro, growth rescue; Potency, µM (top dose mostly 32.9 µM), usual class: activators; also: nearly all actives have a fitted effect of over 55% in size
Pf growth 48h: Primary qHTS for delayed death inhibitors of the malarial parasite plastid, 48 hour incubation. AID 504832, 2011. Potency, µM (titrated, usually from 28.7 µM), usual class: inhibitors. P. falciparum luciferase growth in erythrocytes, 48 h. 5.9% of 310,000 active; active = well fitted inhibition curve with a large enough effect; inconclusive = small, poorly fitted or top-dose-only effect, or another doubt; inactive = no such curve, though single readings can be large or run the other way
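Here the parasites carry a stable luciferase gene and grow inside erythrocytes in Albumax-based RPMI medium with compound for one erythrocytic cycle. Activity is scored as loss of luminescent signal.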
Pf growth 96h: Primary qHTS for delayed death inhibitors of the malarial parasite plastid, 96 hour incubation. P. falciparum luciferase reporter growth, 96 h. Potency, µM (top dose mostly 28.7 µM), most hits filed as inhibitors. 6.9% of 320,000 active; active = well fitted inhibition curve with a large enough effect; inconclusive = small, poorly fitted or top-dose-only effect, or another doubt; inactive = no such curve, though single readings can be large or run the other way
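Cell-based qHTS: luciferase-tagged P. falciparum in erythrocytes (2% hematocrit, 0.05% parasitemia final) incubated with compounds for 96 hours, 37 C, 5% CO2; luciferase detection reagent then added and luminescence measured.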
RE007 growth inh: qHTS Assay for Inhibitors of the HIV-1 protein Vpr; S. pombe RE007 Vpr strain, BacTiter-Glo ATP luminescence, 24 h; Potency, µM (series often up to 92.2 µM), usual class: inhibitors; AID 651644, 2012; 0.21% of 360,000 active; active = well fitted falling curve with a large enough effect; inconclusive = small, poorly fitted or top-dose-only effect; inactive = no such curve, though single readings can be large or run the other way; also: nearly all actives have a fitted effect of over 50% in size
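Fission yeast strain RE007, carrying one chromosomally integrated HIV-1 vpr copy, was seeded at OD 0.01 in PMG+AL medium with 23 nL pinned compound. After 24 h at 30 °C and 99% humidity, viability was read by BacTiter-Glo luminescence.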
NS1 inh: qHTS Assay for Inhibitors of Influenza NS1 Protein Function. 0.4% of 270,000 active. AID 2326, 2010. Potency, µM (doses to about 46.1 µM); also: actives are rising curves; nearly all actives have a fitted effect of over 50% in size
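In this qHTS, NS1 from influenza A is expressed in budding yeast, where it slows growth. Cells are switched from glucose to 2% galactose medium (pH 6.0, -URA), treated with compound, and growth recovery is read at OD600.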
Large screens that a line does not name were inactive. Unless noted, calls follow the shape of the full dose curve.

COC(=O)C1=C(C)Nc2[nH]c(=S)[nH]c(=O)c2C1c1ccc(O)cc1 (stereo not drawn)	Pf growth 96h inconclusive
CCN(CC)C(=O)COc1coc(CN2CCN(c3ccccc3F)CC2)cc1=O	Pf growth 96h 9.28µM
CC(C)N(Cc1cnn(C)c1)Cc1nc(COc2ccccc2)no1	none
COc1ccc(CCNC(=S)Nc2ccc(OC)cc2)cc1	none
CCOC(=O)c1nnn(-c2ccccc2)c1C	none
COc1cccc2[nH]c3ccccc3c(=O)c12	Pf growth 48h inconclusive, Pf growth 96h inconclusive
O=C(O)c1cccc(S(=O)(=O)N2CCCC2)c1	none
Cc1cccc2c1NC1(CCCC1)CC2C (stereo not drawn)	Pf growth 96h inconclusive
Cc1ccccc1NC(=O)/C(=C/c1ccco1)c1ccccc1	Pf growth 96h inconclusive (no result: Pf growth 48h)
O=C(Nc1nnc(Cc2ccc(F)cc2)s1)Nc1ccccc1F	Pf growth 96h 11.7µM
COc1cccc(-c2cc3nc(-c4ccccc4)cc(N4CCCC(O)C4)n3n2)c1 (stereo not drawn)	Pf growth 48h 12µM
Cc1c(C(C)(C)C)c(C=S)n2ccccc12	Pf growth 96h 10µM (no result: Pf growth 48h)
CN(C)CCNC(=O)c1ccc(Cl)s1	none
Cc1cccc(C(=O)Oc2ccc(/C=N/NC(=O)c3ccncc3)cc2)c1	Pf growth 48h 12µM, Pf growth 96h 12µM (no result: NS1 inh)
CCN(CC)CCN1C(=O)C(=O)/C(=C(/O)c2ccc(OC(C)C)cc2)C1c1ccncc1 (stereo not drawn)	Pf growth 96h 15µM (no result: Pf growth 48h)
COCCN(C(=O)Cn1nnc2ccccc21)C(C(=O)NC1CCCC1)c1cccc(OC)c1OC (stereo not drawn)	Pf growth 48h inconclusive
O=C1c2ccccc2C(c2nnnn2Cc2ccccc2)N1Cc1ccc2c(c1)OCO2 (stereo not drawn)	none (no result: SARS PLpro yeast, Pf growth 48h, Pf growth 96h, NS1 inh)
CC(C)(c1cc(Br)c(O)c(Br)c1)c1cc(Br)c(O)c(Br)c1	Pf growth 96h inconclusive, RE007 growth inh inconclusive (no result: NS1 inh)
COc1ccccc1N1CCN(Cc2cc(=O)c(OCC(=O)Nc3ccccc3)co2)CC1	Pf growth 48h 9.3µM (no result: NS1 inh)
CCN(CC)S(=O)(=O)c1ccc(OC)c(NC(=O)COc2ccc3c(C)cc(=O)oc3c2)c1	Pf growth 48h inconclusive, Pf growth 96h 2.6µM
Cc1cccc(N(Cc2cc3cc(C)ccc3[nH]c2=O)C(=O)c2cccs2)c1	Pf growth 48h 13µM, Pf growth 96h 7.4µM
CC(C)c1ccccc1NC(=S)N1CCN(S(=O)(=O)c2cccs2)CC1	Pf growth 48h inconclusive, Pf growth 96h 5.2µM (no result: NS1 inh)
COc1cc(CN2CCc3ccc(NC(=O)CCc4ccccc4OC)cc3C2)ccc1O	Pf growth 48h 5.2µM
Cc1ccc(C(=O)OC(C)C(=O)NC2CCCCC2C)cc1S(=O)(=O)N1CCOCC1 (stereo not drawn)	Pf growth 48h inconclusive
COc1ccc(NC(=O)c2cccs2)cc1	Pf growth 96h inconclusive
O=C1C[C@H](NC(=O)OCc2ccccc2)CO1	none (no result: NS1 inh)
CC(NC(=O)COc1ccc(-c2nnco2)cc1)c1ccc(Cl)cc1Cl (stereo not drawn)	Pf growth 48h inconclusive, Pf growth 96h 13µM
CC12CCC(=O)N1C(C(=O)OCC(=O)Nc1ccc(C(F)(F)F)cc1)CS2 (stereo not drawn)	none (no result: NS1 inh)
CCC(C)NS(=O)(=O)c1ccc(NC(=O)C(Sc2ccccc2)c2ccccc2)cc1 (stereo not drawn)	Pf growth 48h inconclusive
O=C(Oc1ccc(/C=N/NC(=O)c2ccccc2O)cc1)c1ccccc1	Pf growth 96h 6.6µM (no result: Pf growth 48h)
c1ccc(CN2CCN(c3nc(-c4ccccc4)nc(-n4ccnc4)n3)CC2)cc1	Pf growth 48h 3.7µM
O=C(NCc1ccc(F)cc1)c1[nH]c(C(F)(F)F)nc1-c1ccccc1	none (no result: SARS PLpro yeast, Pf growth 48h, Pf growth 96h, NS1 inh)
NC(=O)N/N=C/c1cn(-c2ccccc2)nc1-c1cccs1	Pf growth 48h inconclusive, Pf growth 96h inconclusive, RE007 growth inh inconclusive (no result: NS1 inh)
CN1CCN(C(=O)c2cc3cc(F)ccc3[nH]2)CC1	Pf growth 48h 15µM
Cc1cccc(C(=O)Oc2ccc(/C=N/NC(=O)c3cc(O)cc(O)c3)cc2)c1	Pf growth 48h inconclusive
COc1cc(N=C(N)N=C(N)N)c2ncccc2c1	none (no result: SARS PLpro yeast, Pf growth 48h, Pf growth 96h, RE007 growth inh)
O=C(COc1cccc(C(F)(F)F)c1)NNC(=O)Cn1c(=O)cnc2ccccc21	none (no result: NS1 inh)

From PubChem
